Test results taken from publication PMC4336329 (PLoS ONE, 2015).
In all, about 310,000 compounds went through this assay and about 14,000 (4.5%) showed an effect of 50% or more. Effects have a minus sign here. The entries come from a sample that favours strong results as a whole.

The compounds below were run against human ether-à-go-go-related gene (hERG) potassium channel (human, UniProt Q12809) (assay: primary screen, population patch clamp on CHO cells stably expressing hERG; higher = less effect of the substance).
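Further: peak tail current of the secondary pulse compared with the same well before compound.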

Chain of human ether-à-go-go-related gene (hERG) potassium channel (Q12809 whole entry, looked up): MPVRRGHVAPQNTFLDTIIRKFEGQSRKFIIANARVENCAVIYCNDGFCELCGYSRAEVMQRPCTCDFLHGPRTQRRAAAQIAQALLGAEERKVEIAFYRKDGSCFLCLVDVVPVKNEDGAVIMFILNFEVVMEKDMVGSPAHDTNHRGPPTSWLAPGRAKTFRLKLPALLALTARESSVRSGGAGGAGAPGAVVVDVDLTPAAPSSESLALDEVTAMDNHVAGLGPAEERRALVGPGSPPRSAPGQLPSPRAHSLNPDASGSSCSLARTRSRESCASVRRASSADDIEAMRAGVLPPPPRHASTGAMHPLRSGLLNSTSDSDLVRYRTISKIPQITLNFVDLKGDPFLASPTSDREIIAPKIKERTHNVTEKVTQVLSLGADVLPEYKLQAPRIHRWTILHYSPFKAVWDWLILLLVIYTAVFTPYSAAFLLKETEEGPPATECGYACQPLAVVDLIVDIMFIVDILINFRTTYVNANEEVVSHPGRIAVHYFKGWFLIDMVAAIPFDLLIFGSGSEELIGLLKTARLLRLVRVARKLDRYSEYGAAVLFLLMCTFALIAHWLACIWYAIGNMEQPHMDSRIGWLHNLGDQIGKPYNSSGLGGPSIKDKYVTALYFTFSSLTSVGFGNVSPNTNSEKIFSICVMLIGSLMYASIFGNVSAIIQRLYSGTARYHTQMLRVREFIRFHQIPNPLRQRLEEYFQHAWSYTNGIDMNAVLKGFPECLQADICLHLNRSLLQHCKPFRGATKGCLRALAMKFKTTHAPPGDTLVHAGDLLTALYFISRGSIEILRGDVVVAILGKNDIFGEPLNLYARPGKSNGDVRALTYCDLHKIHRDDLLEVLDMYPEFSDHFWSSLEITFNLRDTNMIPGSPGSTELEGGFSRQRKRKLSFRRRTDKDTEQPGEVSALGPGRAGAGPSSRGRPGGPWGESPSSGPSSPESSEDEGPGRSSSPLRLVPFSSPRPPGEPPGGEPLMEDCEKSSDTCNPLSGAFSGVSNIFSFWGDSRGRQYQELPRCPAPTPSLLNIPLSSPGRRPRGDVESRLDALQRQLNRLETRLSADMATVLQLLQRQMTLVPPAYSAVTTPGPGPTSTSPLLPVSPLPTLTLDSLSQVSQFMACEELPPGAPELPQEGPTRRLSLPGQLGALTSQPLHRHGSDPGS

| SMILES | hERG current change (%, negative = inhibition) at 10uM |
| --- | --- |
| CC1CCCN(C(=O)C(=O)Nc2ccc3nc4n(c(=O)c3c2)CCCCC4)C1 (stereo not shown) | -17.8% |
| Cc1nc2c(-c3ccc(F)cc3)c(C)nn2c(C)c1CCC(=O)NCCN1CCOCC1 | -24.3% |
| CCOC(=O)N1CCC(NC(=O)CCC(=O)N2CCOc3ccccc32)CC1 | 8.3% |
| OCCN1CCN(c2nc(-c3ccccc3)nc3c2oc2ccccc23)CC1 | -6.34% |
| CCOC(=O)C1CCN(C(=O)CCNC(=O)c2cc(OC)c(OC)c(OC)c2)CC1 | 10.9% |
| COc1ccc(C(=O)NCc2nnc(SCC(=O)Nc3cccc(OC)c3)o2)cc1 | -1.25% |
| CCN(CC)C(=N)/C(C#N)=N/Nc1ccccc1 | -15.7% |
| Cc1cc(O)cc(C)c1Cl | -2.78% |
| O=[N+]([O-])c1ccc(N2CCCCC2)cn1 | 8.92% |
| Cc1ccc(CN2CCN(/N=C/c3ccc(O)c(O)c3)CC2)cc1 | -21.7% |
| O=C(CCNC(=O)C1CCN(S(=O)(=O)c2ccccc2)CC1)Nc1cccc(C(F)(F)F)c1 | -45.1% |
| Cc1ccccc1CSc1nnnn1-c1ccc(C(N)=O)cc1 | 14.7% |
| O=C(COC(=O)Cc1ccccc1[N+](=O)[O-])NCc1ccc(Cl)cc1 | -11% |
| Cn1c(CSCc2ccc(F)cc2)nnc1SCC(=O)N1CCN(c2ccccc2)CC1 | -70.7% |
| CCOC(=O)Nc1ccc2c(c1)N(C(=O)CCN(C)C)c1ccccc1CC2 | -40.7% |
| CCn1c(SCCOc2ccc(Cl)cc2)nnc1-c1cccs1 | -53.8% |
| Cc1ccc(N(CC(O)CON=C2c3ccccc3-c3ccccc32)S(C)(=O)=O)cc1 (stereo not shown) | 15.5% |
| CC(C)CCNC(=O)/C=C/c1ccc(Br)cc1 | 0.187% |
| Cc1cc(N2CCCC2)nc2ccc(NC(=S)NCCCN3CCC(C)CC3)cc12 | -29.6% |
| CCN(CCCC(=O)c1ccc(F)cc1)CCc1ccccc1.Cl | -84.5% |
| COc1ccc(C(O)P(=O)(OCc2ccccc2)c2ccc(N(C)C)cc2)cc1 (stereo not shown) | 15.4% |
| CCC1(C)Cc2c(sc3nc(SC)n(Cc4ccccc4)c(=O)c23)CO1 (stereo not shown) | 6.63% |
| COCc1c(C#N)c(NCc2cc(OC)c(OC)c(OC)c2)nc(C)c1[N+](=O)[O-] | -12.2% |

| SMILES | hERG current change (%, negative = inhibition) at 10uM |
| --- | --- |
| O=C(Cn1c(-c2ccccc2)noc1=O)NCc1ccccc1 | 6.47% |
| O=C(N/N=C/c1cccc(O)c1)C(=O)N1CCCCCC1 | 24.6% |
| COc1ccc(OCC(=O)N2CCN(C3CCC(c4ccccc4)CC3)CC2)cc1 (stereo not shown) | -54.4% |
| CCN(CC)CC(O)COC(c1ccccc1)c1ccccc1 (stereo not shown) | -57.8% |
| S=C(NCc1ccc2c(c1)OCO2)NC1CCN(Cc2ccccc2)CC1 | 20.6% |
| Cn1c(SCC(=O)N2CCCCCC2)nc2c([nH]c3ccccc32)c1=O | 6.91% |
| COC(=O)c1oc2ccc(Br)cc2c1NC(=O)CN1CCN(C)CC1 | -62.3% |
| COc1ccc(C(=O)O)cc1S(=O)(=O)NC(C)C12CC3CC(CC(C3)C1)C2 (stereo not shown) | 1.27% |
| COc1ccc(S(=O)(=O)N2CCCN(CC(=O)Nc3ccc4c(c3)OCO4)CC2)cc1 | -61.5% |
| O=C(N/C(=C\c1ccc(Br)cc1)C(=O)N1CCOCC1)c1ccco1 | -41% |
| O=C(Nc1cccc2ccccc12)C12CC3CC(C1)CC(n1cnc([N+](=O)[O-])n1)(C3)C2 | -44.5% |
| CCC(=O)N1CCc2cc(Br)cc(S(=O)(=O)CCC(=O)NCCc3ccccc3)c21 | 3.68% |
| Cc1ccc(OCC(=O)Nc2ccc(CN3CCCCC3)cc2)c(C)c1 | -69.4% |
| Cc1nc2ccc(C(=O)O)cc2c2c1CC(C)S2 (stereo not shown) | -16% |
| O=C(COc1ccc2ccccc2c1Br)Nn1cnnc1 | -1.78% |
| CCCCOc1cc(C)nc(NCc2ccccc2)n1 | 5.5% |
| CN1CCN(CC(=O)NC23CC4CC(CC(C4)C2)C3)CC1.Cl | 4.19% |
| C=CCNC1=C(Cl)C(=O)c2ccccc2C1=O | 4.26% |
| O=C1OC(C(=O)Nc2nccs2)Cc2ccccc21 (stereo not shown) | 12.7% |
| CN(C)CCCN(C(=O)c1cc2ccccc2oc1=O)c1nc2c(F)cccc2s1.Cl | -41.1% |
| O=c1cc(CN2CCN(S(=O)(=O)c3ccccc3)CC2)nc2sccn12 | -2.25% |
| Cc1cc(S(=O)(=O)Nc2cccc(Cl)c2)c(C)s1 | 8.15% |
| CCCC(=O)Nc1cc(C(=O)N2CCC3(CC2)OCCO3)ccc1S(=O)(=O)c1ccc(C)cc1 | -14% |

| SMILES | hERG current change (%, negative = inhibition) at 10uM |
| --- | --- |
| COc1cccc(NC(=O)N2CCC(n3nnc4ccccc43)CC2)c1 | -18.8% |
| COc1ccc(S(=O)(=O)N2CCN(Cc3cc(OC)c(O)c(OC)c3)CC2)cc1.O=C(O)C(=O)O | 4.57% |
| COC(=O)c1cc(C(=O)c2ccc(Cl)cc2Cl)cn1C | -16.4% |
| FC(F)(F)c1nnc2c(Sc3ccc(Cl)cc3)nc3ccccc3n12 | 13.5% |
| CCOc1cc(N2CCOCC2)c(OCC)cc1NC(=O)CN1CCc2ccccc2C1 | 2.76% |
| CCCCNC(=O)c1cccc(NC(=O)C(=O)c2ccccc2NC(C)=O)c1 | -19.1% |
| COc1ccc(OC)c(CCNC(=O)Cn2ccc3cc(S(=O)(=O)N4CCCC4)ccc32)c1 | -13.9% |
| CCOC(=O)C1CCN(C(=O)Cn2nc(C)n3nc(-c4ccc(CC)cc4)cc3c2=O)CC1 | 5.33% |
| COc1ccc(Cn2nnnc2C(c2ccc(C)cc2)N2CCN(C3CCCC3)CC2)cc1.Cl (stereo not shown) | -63.8% |
| O=C(CSc1nnc(-c2cccs2)n1CC1CCCO1)N1CCCC1 (stereo not shown) | -14.4% |
| O=C(Cc1ccc([N+](=O)[O-])cc1)Nc1ccc2c(c1)OCO2 | -13.9% |
| Cn1cc(CNCc2ccc(-n3cccn3)cc2)c(-c2ccccc2F)n1 | -62.2% |
| O=C(c1ccco1)N1CCN(C2=NS(=O)(=O)c3ccccc32)CC1 | -3.13% |
| O=C(Nc1cccc(Cl)c1N1CCOCC1)c1cccs1 | -23.5% |
| C=CCNCCCCOc1c(Cl)cc(C)cc1Br.O=C(O)C(=O)O | -31.7% |
| Cc1cc(=O)oc(C)c1C(=O)NCCCN1CCN(c2ccc(F)cc2)CC1 | -53.6% |
| CCOC(=O)c1cc2c(=O)n3ccccc3nc2n(C(C)C)c1=NC(=O)c1ccco1 | -56.8% |
| Cc1ccc2nc(-c3ccncc3)c(NC3CCCC3)n2c1 | -54.2% |
| O=C(Nc1ccon1)C12CC3CC(C1)CC(n1cnc([N+](=O)[O-])n1)(C3)C2 | -50.5% |
| Cc1cc(C(=O)NC2CC2)c2ccccc2n1 | 19.9% |
| O=[N+]([O-])c1cc(S(=O)(=O)NCCN2CCOCC2)ccc1Sc1nnnn1-c1ccccc1 | -24.6% |
